L3MBTL1 block: qHTS Assay for the Inhibitors of L3MBTL1. Lethal(3)malignant brain tumor-like protein 1 (Homo sapiens), Q9Y468. AlphaScreen L3MBTL1–H3K9me1 peptide binding. Potency, µM (highest dose often 57.1 µM), for inactives: at the top dose activity, negative = inhibition, usual class: inhibitors. 230,000 tested, 0.66% active; further: on the % scale 0 is the no-effect control and ±100 the full control effect; nearly all actives have a fitted effect of over 60% in size
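Displacement of a biotinylated histone H3(1-15) peptide monomethylated at Lys9 (75 nM) from L3MBTL1 (50 nM) was measured by AlphaScreen after a 30 min room-temperature compound incubation; cefsulodin titration served as intraplate control.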
HP1b chromo inh: HTS for Inhibitors of HP1-beta Chromodomain Interactions with Methylated Histone Tails; Chromobox protein homolog 1 (Homo sapiens), P83916; AlphaScreen HP1-beta / biotin-H3K9me3 peptide binding; Potency, µM (series often up to 114 µM), for inactives: at the top dose activity change, negative = inhibition, most hits filed as inhibitors; 390,000 tested, 0.56% active; further: nearly all actives have a fitted effect of over 70% in size
Target sequence (P83916 whole entry, looked up): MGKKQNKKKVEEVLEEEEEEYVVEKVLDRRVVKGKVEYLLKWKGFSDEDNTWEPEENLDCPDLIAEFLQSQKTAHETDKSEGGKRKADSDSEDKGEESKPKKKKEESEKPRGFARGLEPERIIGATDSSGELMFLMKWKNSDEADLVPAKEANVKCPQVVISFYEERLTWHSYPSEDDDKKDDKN
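Compound inhibition of the preformed complex between 50 nM HP1-beta and 50 nM biotinylated H3K9me3 peptide was read by AlphaScreen. Buffer was PBS pH 7.4 with 0.01% Tween-20. Incubations ran 30 min at room temperature, with 10 ug/mL donor/acceptor beads.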
BAZ2B inh: qHTS Assay for Inhibitors of BAZ2B; Bromodomain adjacent to zinc finger domain protein 2B (Homo sapiens), Q9UIF8; AlphaScreen BAZ2B-H3K14Ac peptide displacement; Potency, µM (top dose mostly 114 µM), for the others: top-dose activity change, negative = inhibition, most hits filed as inhibitors; 360,000 tested, 4.4% active; further: on the % scale 0 is the no-effect control and ±100 the full control effect; nearly all actives have a fitted effect of over 60% in size
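AlphaScreen luminescence quantifies BAZ2B engagement of H3K14Ac peptide; the protein and biotinylated peptide are both at 50 nM final, buffer PBS pH 7.4 with 0.01% Tween-20, all steps at room temperature.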
G9a block: qHTS Assay for Inhibitors of Histone Lysine Methyltransferase G9a; Potency, µM (highest dose often 102 µM), for the others: at the highest dose activity, negative = inhibition, usual class: inhibitors; 350,000 tested, 8.8% active; G9a H3K9 monomethylation, AlphaScreen, 2 h; further: on the % scale 0 is the no-effect control and ±100 the full control effect; nearly all actives have a fitted effect of over 75% in size
Target sequence (Q96KQ7 913-1193 limits assumed): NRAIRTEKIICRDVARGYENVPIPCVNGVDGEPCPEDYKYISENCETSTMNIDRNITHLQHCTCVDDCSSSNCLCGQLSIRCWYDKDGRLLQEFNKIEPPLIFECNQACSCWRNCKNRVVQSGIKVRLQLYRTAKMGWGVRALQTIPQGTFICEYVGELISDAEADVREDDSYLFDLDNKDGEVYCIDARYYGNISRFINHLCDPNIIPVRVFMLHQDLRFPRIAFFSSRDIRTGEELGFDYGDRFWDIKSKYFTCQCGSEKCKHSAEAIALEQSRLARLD
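Signal arises when biotinylated H3K9 peptide, once monomethylated, bridges streptavidin donor and antibody-captured acceptor beads. Enzyme at 20 nM was preincubated 15 min with test compounds; peptide 500 nM and SAM 20 uM then reacted for 2 h.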
Sfp inh: qHTS Assay for Inhibitors of Bacillus subtilis Sfp phosphopantetheinyl transferase (PPTase). Potency, µM, for the others: largest response in the series, negative = inhibition, actives largely listed as inhibitors. Biochemical Sfp PPTase activity, qHTS. AID 1490, 2009. 4'-phosphopantetheinyl transferase ffp (Bacillus subtilis), Q9F4F7. 310,000 tested, 3.5% active;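 further: the enzyme is Sfp with the accession as filed and its product quenches rhodamine fluorescence; 0% = enzyme reaction without inhibitor and -100% = no enzyme wells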
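With Hepes-Na pH 7.6 buffer containing 10 mM MgCl2, Sfp (15 nM) modified BHQ-2-YbbR (12.5 uM) using rhodamine-CoA (5 uM). Two reads 30 minutes apart at 525/598 nm yielded each well's rate.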
JMJD2A Tudor inh: qHTS Assay for Inhibitors of JMJD2A-Tudor Domain; Lysine-specific demethylase 4A (Homo sapiens), O75164; AlphaScreen JMJD2A-Tudor / H3K4me3 peptide binding; Potency, µM (series often up to 114 µM), for the others: at the top dose activity change, negative = inhibition, hits mostly inhibitors; 390,000 tested, 4.4% active; further: on the % scale 0 is the no-effect control and ±100 the full control effect; nearly all actives have a fitted effect of over 50% in size
* hit, by the source's call; ? = inconclusive; · = no result given; [ ] = remark or other dose. The list is not random: actives were taken first. Their share in the collection is about 12%. The call rests on the fitted dose curve; in most records, active means well fitted curve in the direction sought with a large enough effect; inconclusive means small, poorly fitted or top-dose-only effect, or another doubt; inactive means no such curve, though single readings can be large; an effect the other way counts as inactive or inconclusive. Potency means the concentration at half of the fitted maximal effect.

SMILES	L3MBTL1 block	HP1b chromo inh	BAZ2B inh	G9a block	Sfp inh	JMJD2A Tudor inh
CN(C)CCCN(C(=O)c1ccc2c(c1)CCCC2)c1nc2ccc(F)cc2s1	?	-21.1%	?	44.7µM*	-21.7%	?
O=C(CC1C(=O)NCCN1Cc1ccc(Cl)c(F)c1)NC1CCCCC1 (stereo not given)	·	32.6%	0.1%	57.4%	25.2%	?
CCSc1ccccc1C(=O)Nc1ccc(S(=O)(=O)NC(C)=O)cc1	4.6%	7.0%	-14.4%	·	25.1µM*	50.1µM*
Cc1oc2ncn(CC(C)C)c(=O)c2c1C(=O)N(CCN(C)C)Cc1ccccc1	·	25.6%	10.1%[57.1 µM]	0.0%[59 µM]	·	-4.2%
CC(=O)c1ccc(S(=O)(=O)NCCC(=O)OCC(=O)N(Cc2ccccc2)C(C)(C)C)cc1	-1.1%	20.9%	-11.0%	13.1%[12.7 µM]	·	-15.0%
O=C(CC(Sc1ccc(Br)cc1)C(=O)O)c1ccc(Br)cc1 (stereo not given)	·	·	1.3%	25.1µM*	35.5µM*	·
Cc1ccc(Nc2nn3c(=O)c4cc5c(cc4nc3s2)OCO5)cc1Cl	·	3.0%	0.0%	-12.0%[59 µM]	·	-11.6%
COc1ccc(CCNC(=O)C2CCN(c3nc4ccccc4nc3C(F)(F)F)CC2)cc1OC	·	22.9%	-1.4%	9.0%[59 µM]	·	-4.5%
Cc1cccc(-c2nsc(SCC(=O)N3CCCC3)n2)c1	-0.2%	3.5%	-4.8%	39.8µM*	?	2.2%
C=CCOc1ccc(C2/C(=C(\O)c3ccc4c(c3)OCCO4)C(=O)C(=O)N2CCCN2CCOCC2)cc1 (stereo not given)	·	12.5%	-23.5%[57.1 µM]	50.1µM*	-4.9%	-14.5%
Cc1ncc(CO)c(CNc2ccc(Oc3ccccc3)cc2)c1O	·	?	?	70.8µM*	7.2%	?
Cc1cc(C)cc(NC(=O)COc2coc(CN3CCc4ccccc43)cc2=O)c1	-19.9%	22.3%	?	50.1µM*	·	-31.0%
Cc1ccc(S(=O)(=O)N2CCOc3ccccc32)c(C)c1NS(C)(=O)=O	·	40.8%	-1.5%	-0.8%	8.6%	1.0%
O=C1CSC(c2ccccc2[N+](=O)[O-])N1c1ccccc1 (stereo not given)	-15.0%	1.9%	?	1.3%	11.4%	-15.5%[57.1 µM]
O=C(Nc1cc([N+](=O)[O-])ccc1Cl)C(Sc1ccccc1)c1ccccc1 (stereo not given)	-19.6%	?	-38.4%	-8.7%[59 µM]	7.8%	79.4µM*
CCCCC(Br)C(=O)Nc1ccc(S(=O)(=O)Nc2cc(C)nc(C)n2)cc1 (stereo not given)	·	14.4%[57 µM]	-23.2%	50.1µM*	-17.4%	-5.9%
O=C(Oc1ccc(F)cc1)c1ccc2c(=O)n3c(nc2c1)CCC3	-9.5%	19.1%	-1.2%	50.1µM*	·	-12.4%
Cc1ccc(-c2ccc(C3C(C#N)=C(N)Oc4n[nH]c(C)c43)o2)cc1 (stereo not given)	-11.8%	?	?	?	50.1µM*	?
CCC(c1nnnn1Cc1ccccc1)N1CCN(c2ccc(OC)cc2)CC1 (stereo not given)	-24.0%	-3.9%	?	12.6µM*	-3.2%	?
S=C(NCc1cccnc1)Nc1cccc2ccccc12	2.1%	48.8%	3.2%	-8.0%[59 µM]	-0.5%	-5.5%
O=c1[nH]c(CN2CCN(CCO)CC2)nc2ccccc12	18.9%	39.7%	-2.2%	20.1%[59 µM]	0.4%	-8.2%
Cc1nnc(N2CCN(c3ccccc3)CC2)c2c1nnn2Cc1ccc(F)cc1	·	41.3%	-17.9%	9.0%[59 µM]	·	-14.8%
CCN(CCNC(=O)C1CCN(Cc2nc(-c3ccc(Cl)cc3)oc2C)CC1)c1ccccc1	?	?	14.1µM*	?	?	50.1µM*
O=C(c1cccnc1)N1CCN(Cc2cccc(Br)c2)CC1	·	50.1µM*	19.4%	12.6µM*	89.1µM*	3.55µM*
COc1ccc(C(=O)Nc2nnc(SCc3cc(=O)n4cc(Cl)ccc4n3)s2)cc1	·	20.0%[57 µM]	1.5%	-1.5%[59 µM]	·	-21.1%
SMILES	L3MBTL1 block	HP1b chromo inh	BAZ2B inh	G9a block	Sfp inh	JMJD2A Tudor inh
Cc1noc(NS(=O)(=O)c2ccc(N/C=C\C(=O)c3ccncc3)cc2)c1C	·	27.6%	1.2%	50.1µM*	10.2%	5.9%
Cc1ccccc1NC(=O)CNc1ccccc1C(=O)NCc1ccco1	·	19.2%	-25.6%	39.8µM*	-4.1%	-29.5%
O=C(CSc1nnc(NC(=O)C2CC(=O)N(c3ccccc3)C2)s1)NCC1CCCO1 (stereo not given)	·	38.9%	-2.0%	39.8µM*	3.1%	-7.4%
CCc1nc2nc(C)cc(Nc3ccc(OC)cc3OC)n2n1	·	18.0%	0.6%	-4.3%[59 µM]	·	-1.0%
Cc1sc(NC(=O)c2ccco2)nc1-c1ccc2c(c1)CC(C)N2C(=O)C1CC1 (stereo not given)	-1.1%	?	-3.9%	44.7µM*	-18.2%	-26.3%
CC(=O)Nc1nc2ccccc2[nH]1	·	29.7%	-3.9%	1.5%	17.4%	-3.6%
COc1ccc(-c2nc(C)ncc2N=Nc2ccccc2)cc1	?	-80.0%	11.2µM*	?	-1.6%	44.7µM*
O=C(NCc1ccco1)c1ccccc1NS(=O)(=O)c1cccs1	0.1%	19.9%	-3.6%	?	3.6%	-21.6%
O=C(CCCOc1ccc(Cl)cc1Cl)Nc1ccccc1C(=O)O	4.1%	31.6%	-1.1%	-3.0%	21.3%	-13.3%
O=[N+]([O-])c1ccccc1CN1CCN(S(=O)(=O)c2ccccc2)CC1	·	?	·	·	·	20µM*
COc1ccc(C2c3[nH]c4ccccc4c3CCN2C(=O)c2ccccc2C(C)=O)c(F)c1 (stereo not given)	-5.4%	1.9%	-11.1%	·	-8.4%	?
Cc1c(C(=O)OCC2CCCO2)[nH]c2c1C(=O)CC(c1ccc(N(C)C)cc1)C2 (stereo not given)	-8.1%	-5.2%	44.7µM*	14.1µM*	-8.5%	50.1µM*
CCc1ccc(C(=O)c2cn(CC(=O)Nc3ccc(OC)cc3)c3cc4c(cc3c2=O)OCO4)cc1	·	19.1%	-6.2%	-31.4%[59 µM]	·	-14.9%
COc1cc(C2C(=O)N(C3CCC(C)CC3)CC(=O)N2CCc2ccc(Cl)cc2)ccc1OC(C)C (stereo not given)	·	57.4%	-1.7%	11.9%[59 µM]	·	-11.0%
COc1cccc(C(c2nnnn2Cc2ccccc2)N2CCN(C3CCCC3)CC2)c1OC (stereo not given)	-5.4%	16.7%	?	-49.2%[59 µM]	3.4%	-29.2%
Cc1ccsc1/C=C/c1ccc2ccccc2n1	21.1%	162.5%	42.2%	5.3%[59 µM]	-20.7%	32.6%
COC(=O)c1ccccc1NC(=S)NC(NC(=O)c1ccccc1[N+](=O)[O-])C(Cl)(Cl)Cl (stereo not given)	-6.3%	0.6%	1.4%	3.55µM*	-1.7%	-19.8%[57.1 µM]
O=C[C@@H]1CCCN1C(=O)[C@@H]1CCCN1C(=O)OCc1ccccc1	·	·	·	8.91µM*	56.2µM*	·

Screening data: PubChem BioAssay, National Center for Advancing Translational Sciences (NCATS)
